The record followed here is PubChem BioAssay (NCATS).

Several values for one entry are separate records, joined by “and”; a condition that tells them apart may be missing. Identical values can stand only once. Records with an inconclusive call do not appear. Activity calls are given as the source filed them. Calls follow the shape of the full dose curve.

The nature of test [1]: Cytotoxicity counterscreen for inhibitors of SARS-CoV-2 cell entry (AID 1645845). Also: nearly all actives have a fitted effect of over 50% in size. The note with it: cell viability (SARS-CoV-2 entry assay cells); series mostly up to 57.1 µM. The method in brief:
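Counterscreen run in the same HEK293-ACE2 line as the pseudotyped-particle entry assay, without particles. Viability after 48 h at 37 C was read as ATP luminescence, scaled between cell-containing and cell-free wells.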

A short description of test [2]: Primary qHTS to identify inhibitors of SARS-CoV-2 cell entry (AID 1645846). Also: nearly all actives have a fitted effect of over 45% in size. Particulars: SARS-CoV-2 pseudovirus cell entry assay, luminescence; activity change, negative = inhibition: at 57.1 µM (top of the series) unless noted; series mostly up to 57.1 µM. The method in brief: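 Inhibition of spike-mediated entry was scored in human ACE2-transfected Expi293F cells. Particles were MLV-pseudotyped with Wuhan-Hu-1 S carrying a 19-aa C-terminal deletion; signal was luciferase after two days, scaled between spike PP and fusion-protein-free PP.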
A general note: Quantitative high-throughput screening tests each substance at several concentrations.
Potency is read from the fitted curve at half-maximal effect.

Turning to `C[C@@H](N)C1CCC(C(=O)Nc2ccncc2)CC1` (some centres undefined), the Potency result in test [1] was “inactive”.
Consider `C#CC(C)(CC)OC(=O)c1ccccc1C(=O)O` (centres undefined), for which, in test [1], the Potency entry was “inactive”. The activity change, negative = inhibition in test [2] came out at 3.66%.
Take `N[C@H]1C(O)O[C@H](CO)[C@@H](O)[C@@H]1O` (some centres undefined): in test [1], the Potency entry is “inactive”. For the same compound, in test [2], the activity change, negative = inhibition was -23.2%.
With `O=C(O)CC(O)C(=O)O` (centres undefined), the Potency result in test [1] and in test [2] was “inactive” throughout.
On to `CC[C@H](Nc1ncnc2nc[nH]c12)c1nc2cccc(F)c2c(=O)n1-c1ccccc1`, for which the Potency result in test [1] is “inactive”. Besides, the activity change, negative = inhibition in test [2] is -11%.
Taken in the same sequence, the figures for `C[C@H](NC(=O)Cc1cc(F)cc(F)c1)C(=O)N[C@@H]1C(=O)N(C)c2ccccc2-c2ccccc21` were “inactive” and 3.07%.
On to `CC[N+](C)(CC)CCOC(=O)C(O)(c1ccccc1)C1CCCCC1` (centres undefined), for which the Potency result in test [1] and in test [2] was “inactive” each time.
As for `CC(C)(C(=O)NCC(F)(F)C(F)(F)F)C(=O)N[C@@H]1C(=O)Nc2ccccc2-c2ccccc21`, the Potency result in test [1] was “inactive”. Also, in test [2], the activity change, negative = inhibition was -16.5%.
In the case of `C/C(=C1\CCOC(=O)S1)N(C=O)Cc1cnc(C)nc1N`, the Potency entry in test [1] and in test [2] was “inactive” in each case.
As for `CCCCn1c(=O)n(Cc2ccccc2F)c(=O)c2[nH]c(Cc3ccc(NC(C)=O)cc3)nc21`, the Potency result in test [1] and in test [2] was “inactive” in each case.
For `CN1C(=O)C(Cc2c[nH]c3ccccc23)NC1=S` (centres undefined), the Potency result in test [1] and in test [2] was “inactive” in each case.
On to `COCC1(CO)C(=O)C2CCN1CC2` (centres undefined), for which the Potency entry in test [1] was “inactive”. Moreover, the activity change, negative = inhibition in test [2] is -14.4%.
For `O=C(Nc1ccccc1-c1cn2c(CN3CCNCC3)csc2n1)c1cnc2ccccc2n1`, the Potency is 7.08 µM (active) in test [1] and 7.94 µM (active) in test [2].
Taken in the same sequence, the figures for `Cc1nc(N)sc1-c1ccnc(Nc2ccc(N3CCOCC3)cc2)n1` were 3.16 µM (active) and 3.16 µM (active).
Regarding `C[C@@H]1CCN(C(=O)CC#N)C[C@@H]1N(C)c1ncnc2[nH]ccc12`, the Potency result in test [1] is “inactive”. Besides, the activity change, negative = inhibition in test [2] was -1.42%.
With `Fc1ccc(Cl)cc1-c1nc(Nc2ccncc2)c2nccnc2n1`, in test [1], the Potency entry is “inactive”. Moreover, the activity change, negative = inhibition in test [2] was -13.6%.
The corresponding values for `NC(=O)c1ccc(N(C(N)=O)c2c(F)cccc2F)nc1-c1ccc(F)cc1F` are “inactive” and -20.8%.
On to `CC(C)OC(=O)C1=CN(C(=O)c2ccc(F)c(F)c2)CC(C)(C)c2c1[nH]c1ccccc21`, for which the Potency entry in test [1] is “inactive”. The activity change, negative = inhibition in test [2] is -3.59%.
With `CC(=O)OCC(=O)[C@@]1(O)[C@H](C)C[C@H]2[C@@H]3C=C(C)C4=Cc5c(cnn5-c5ccccc5)C[C@]4(C)[C@@H]3[C@@H](O)C[C@@]21C`, the Potency entry in test [1] and in test [2] was “inactive” in each case.
Turning to `COc1ccccc1O`, the Potency entry in test [1] and in test [2] was “inactive” each time.
For the compound `COc1ccc2cc(CCC(C)=O)ccc2c1`, the Potency result in test [1] and in test [2] was “inactive” each time.
For `CCc1c(C)[nH]c2c1C(=O)C(CN1CCOCC1)CC2` (centres undefined), the Potency entry in test [1] and in test [2] was “inactive” throughout.
Turning to `Nc1nc(-c2nn(Cc3ccccc3F)c3ncccc23)nc(N)c1N1CCOCC1`, the Potency entry in test [1] and in test [2] was “inactive” throughout.
Regarding `Cc1ccc(C(=O)Nc2ccc(CN3CCN(C)CC3)c(C(F)(F)F)c2)cc1C#Cc1cnc2cccnn12`, the Potency in test [1] was 31.6 µM (active); in test [2] it was 8.91 µM (active).
For `C[C@@H](Oc1cc(-c2cnn(C3CCNCC3)c2)cnc1N)c1c(Cl)ccc(F)c1Cl`, the Potency is 25.1 µM (active) in test [1] and 11.2 µM (active) in test [2].
As for `Cc1nnc(C(C)C)n1C1CC2CCC(C1)N2CC[C@H](NC(=O)C1CCC(F)(F)CC1)c1ccccc1` (some centres undefined), the Potency entry in test [1] is “inactive”. The activity change, negative = inhibition in test [2] was 2.02% and -27.6%.
`CC(=O)N[C@@H](CCC(N)=O)C(=O)O`: in test [1], the Potency result is “inactive”. Besides, the activity change, negative = inhibition in test [2] was -25.1%.
In the case of `O=C(Nc1cc(Cl)cc2c1[nH]c1cnccc12)c1cccnc1`, the Potency entry in test [1] is “inactive”. In test [2], the activity change, negative = inhibition was -24.6% [at 27.1 µM].
Taken in the same sequence, the figures for `COc1cc2ncnc(-n3nc(-c4ccccn4)nc3N)c2cc1OC` were “inactive” and -6.12%.
Regarding `CCOC(=O)C(C)Oc1cccc2c(=O)n(CC(=O)Nc3ccc4c(c3)OCCO4)ccc12` (centres undefined), the Potency entry in test [1] was “inactive”. In test [2], the activity change, negative = inhibition was -0.424%.
For `O=C1NS(=O)(=O)c2ccccc21`, in test [1], the Potency entry was “inactive”. The activity change, negative = inhibition in test [2] is -23.6%.
Regarding `CCC(C)(Oc1ccc(C2(c3ccc(OC(C)(CC)C(=O)O)cc3)CCCCC2)cc1)C(=O)O` (centres undefined), the Potency entry in test [1] and in test [2] was “inactive” each time.
Consider `CC(C)c1ccc2c(c1)c(SC(C)(C)C)c(CC(C)(C)C(=O)O)n2Cc1ccc(Cl)cc1`, for which the Potency result in test [1] and in test [2] was “inactive” each time.
For `CCN(c1ccccc1)c1cc(NC)[n+](C)c(C)n1`, the Potency result in test [1] is “inactive”. Moreover, the activity change, negative = inhibition in test [2] was 3.72%.
For the compound `CN1[C@@H]2CC[C@H]1CC(OC(=O)C(O)c1ccccc1)C2` (some centres undefined), the Potency result in test [1] was “inactive”. In addition, in test [2], the activity change, negative = inhibition was -6.45%.
Take `CS(=O)(=O)Nc1ccc([N+](=O)[O-])cc1Oc1ccccc1`: in test [1], the Potency result was “inactive”. Also, the activity change, negative = inhibition in test [2] is -13.1% and -8.45%.
`CC(C)c1ccccc1Cc1cc(C(=O)Nc2ccc(S(=O)(=O)c3ccccc3C(C)(C)C)cc2)c(O)c(O)c1O`: the Potency entry in test [1] and in test [2] was “inactive” each time.
For the compound `O=C(O)CNC(=O)CNC(=O)CNC(=O)CSC(=O)c1ccccc1`, in test [1], the Potency result was “inactive”. Besides, in test [2], the activity change, negative = inhibition was 1.66%.
For the compound `CC(=O)Nc1ccc(O)cc1`, the Potency result in test [1] is “inactive”. The activity change, negative = inhibition in test [2] is -27.9%.
The corresponding values for `Cn1c2cc(S(C)=O)sc2c2cnn(Cc3cccc(N)c3)c(=O)c21` (centres undefined) are “inactive” and -23.3%.
